Records with an inconclusive call do not appear. Entries that show only a call come without a potency. Calls of active or inactive are those of the source. The call rests on the fitted dose curve; in most records, active means well fitted cell-killing curve with a large enough effect in the repeat runs; inconclusive means weak or mixed curves, or effect the other way; inactive means flat fitted curve, though single readings scatter.
Potency means the concentration at half of the fitted maximal effect.

This assay in a line: qHTS RealTime-Glo MT Cell Viability Assay in HEK293 cells - 24 hour (AID 1224886). Further: nearly all actives have a fitted effect of over 50% in size. On activity change, negative = cytotoxicity: top concentration of the series differs between compounds. The note with it: RealTime-Glo luminescence; series mostly up to 76.8 µM. The source says:
National Center for Advancing Translational Sciences [NCATS]
NIH Chemical Genomics Center [NCGC]
U.S. Environmental Protection Agency [EPA]
National Institutes of Environmental Health Sciences [NIEHS]
National Toxicology Program [NTP]
U.S. Food and Drug Administration [FDA]
Measure of cell viability is critical in the cell-base assay. Analysis of cell viability is necessary for the characterization of cell responses to cytotoxic drugs and environmental stress. A RealTime-Glo MT Cell Viability Assay to monitor cell viability in real time of continues cell culture during 40 hours of compound treatment was used to screen Tox21 10K library compounds in Hek293 cells. The RealTime-Glo MT Cell Viability Assay is a nonlytic, homogeneous, bioluminescent method to measure cell viability in real time using a simple, plate-based method. The assay involves adding NanoLuc luciferase and a cell-permeant prosubstrate to cells in culture. Viable cells reduce the proprietary prosubstrate to generate a substrate for NanoLuc luciferase. This substrate diffuses from cells into the surrounding culture medium, where it is rapidly used by the NanoLuc Enzyme to produce a luminescent signal. The signal correlates with the number of viable cells, making the assay well suited for cytotoxicity studies.
Tox21 Assay Protocol Summary:
The mixture of Hek293 cell suspension and reagents were dispensed at 600cells/6 ul/well in 1536-well tissue culture treated black solid bottom plates using a Multidrop dispenser. After the assay plates were incubated at a 37 C/5% CO2 incubator for 5 hours, 23 nL of compounds dissolved in DMSO, positive and negative controls was transferred to the assay plate by a pintool work station. The plates were incubated at 37 C for 40 hours. The luminescence intensity were measured at 0h, 8h, 16h, 24h, 32h and 40h time points using ViewLux plate reader during compound treatment.
Turning to `N#CC(O)c1ccccc1` (stereo not given), the Potency entry is “inactive”.

Turning to `O=[N+]([O-])c1cccc2c([N+](=O)[O-])cccc12`, the Potency was 49.2 µM (active).

Take `C1CCC(C2CCCCC2)CC1`: the Potency result was “inactive”.

As to `O=C(CCN1CC1)OCC(CO)(COC(=O)CCN1CC1)COC(=O)CCN1CC1`, the Potency result was “inactive”.

Turning to `O=C(NCO)NCO`, the Potency result was “inactive”.

With `CCOc1nc(C(Cl)(Cl)Cl)ns1`, the Potency result was “inactive”.

Take `COc1cc(OC)nc(NC(=O)NS(=O)(=O)c2ncccc2C(=O)N(C)C)n1`: the Potency result was “inactive”.

On to `Cc1cc(C)nc(Nc2ccccc2)n1`, for which the Potency result is “inactive”.

For the compound `CC(C)NCC(O)c1ccc(N)c(C#N)c1` (stereo not given), the Potency entry is “inactive”.

With `N#CCNCC#N`, the Potency entry was “inactive”.

Turning to `O=C(Nc1ccccc1)c1ccccc1I`, the Potency entry was “inactive”.

Turning to `CS(=O)(=O)c1cc(C(F)(F)F)ccc1C(=O)c1cnoc1C1CC1`, the Potency result is “inactive”.

Consider `Cc1coc2c1CCC(C)C2` (stereo not given), for which the Potency result is “inactive”.

As to `Cc1cc(C)c(C(=O)P(=O)(C(=O)c2c(C)cc(C)cc2C)c2ccccc2)c(C)c1`, the Potency entry is “inactive”.

For `N#Cc1c(Cl)cccc1Cl`, the Potency entry is “inactive”.

`CCS(=O)(=O)CCSP(=O)(OC)OC`: the Potency entry is “inactive”.

Regarding `COC(=O)C(C)Oc1ccc(Oc2ccc(Cl)cc2Cl)cc1` (stereo not given), the Potency result was “inactive”.

`Cc1nc(N)nc(N)n1`: the Potency entry is “inactive”.

For the compound `Nc1c(Br)cc([N+](=O)[O-])cc1[N+](=O)[O-]`, the Potency result is “inactive”.

With `CCC(C)n1c(=O)[nH]c(C)c(Br)c1=O` (stereo not given), the Potency entry was “inactive”.

Turning to `CC(C)CC(N(C)C)C1(c2ccc(Cl)cc2)CCC1` (stereo not given), the Potency entry is “inactive”.

On to `N#CCBr`, for which the Potency result is “inactive”.

In the case of `CCSC(=O)N(CC)C1CCCCC1`, the Potency entry is “inactive”.

For the compound `CN/C(=N\[N+](=O)[O-])NCC1CCOC1` (stereo not given), the Potency result was “inactive”.

For the compound `CC1(C)CON(Cc2ccccc2Cl)C1=O`, the Potency result is “inactive”.

On to `COc1cc(OC)nc(NC(=O)NS(=O)(=O)c2ncccc2OCC(F)(F)F)n1`, for which the Potency result is “inactive”.

On to `C[C@]1(O)CC[C@H]2[C@@H]3CCC4=CC(=O)CC[C@]4(C)[C@@]3(F)[C@@H](O)C[C@@]21C`, for which the Potency entry is “inactive”.

As to `CC(N)=S`, the Potency entry is “inactive”.

`CC1=C(C(=O)O)N2C(=O)[C@@H](N)[C@H]2SC1`: the activity change, negative = cytotoxicity was -0.764% [at 15.8 µM] (inactive).

Turning to `CCCCOC(=O)c1ccccc1N`, the Potency result is “inactive”.

Consider `O=[N+]([O-])c1cccc(O)c1`, for which the Potency result was “inactive”.

In the case of `CCOP(=O)(OCC)OP(=O)(OCC)OCC`, the Potency result is “inactive”.

For `CCCSP(=O)(OCC)Oc1ccc(Br)cc1Cl` (stereo not given), the Potency entry was “inactive”.

For `CC1=NNC(=O)N(/N=C/c2cccnc2)C1`, the Potency result was “inactive”.

For the compound `CC(Cl)(Cl)[N+](=O)[O-]`, the Potency entry is “inactive”.

Consider `CCN(CC)CCOC(=O)C(C)(c1ccccc1)c1ccccc1`, for which the Potency entry was “inactive”.

Regarding `CCOC(=O)C(c1c(O)c2ccccc2oc1=O)c1c(O)c2ccccc2oc1=O`, the Potency result was “inactive”.

For `CCOC(=O)/C=C(C)/C=C/C[C@@H](C)CCCC(C)C`, the Potency entry was “inactive”.

`O=C1OC(=O)C2C1C1(Cl)C(Cl)=C(Cl)C2(Cl)C1(Cl)Cl` (stereo not given): the Potency result was “inactive”.

As to `CCCCP(CCCC)CCCC`, the Potency result was “inactive”.

The record behind these values is PubChem BioAssay (Tox21).
